# Measured values taken from article PMC5700166.
# Tests used:
# Experiment in all cases: protein-binding microarray (PBM); PBM: ~300 nM protein, 6 mM HEPES pH 7.8, 80 mM KCl, 0.5 mM EDTA, 0.5 mM EGTA, 6% glycerol, 35 ng/ul poly-dIdC, 1% milk, 1 h, room temperature; Ap Aiptasia and Nv Nematostella (sea anemones) / Co Capsaspora / Aq Amphimedon (sponge) / Dm Drosophila / Hu human; RHD is the Rel homology domain; high values mean tight binding
# Conditions in all cases: dsDNA, one strand shown
# GST-Ap-NF-kB RHD = target: T1, GST-Ap-NF-kB RHD (Exaiptasia pallida (Aiptasia), UniProt A0A913YAJ5 2-422)
# T1 sequence: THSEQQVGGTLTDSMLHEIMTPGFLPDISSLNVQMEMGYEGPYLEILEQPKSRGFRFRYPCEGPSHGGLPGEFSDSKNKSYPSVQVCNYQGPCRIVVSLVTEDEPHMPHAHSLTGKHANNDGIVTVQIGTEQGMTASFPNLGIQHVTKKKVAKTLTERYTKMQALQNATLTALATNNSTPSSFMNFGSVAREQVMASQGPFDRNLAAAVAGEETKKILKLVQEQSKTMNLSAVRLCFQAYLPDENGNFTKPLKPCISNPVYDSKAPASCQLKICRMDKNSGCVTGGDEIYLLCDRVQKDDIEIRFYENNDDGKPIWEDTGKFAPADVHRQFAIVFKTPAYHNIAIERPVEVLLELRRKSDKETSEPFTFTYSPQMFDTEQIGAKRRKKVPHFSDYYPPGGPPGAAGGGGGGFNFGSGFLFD
# GST-Dm-Relish = target: T2, GST-Dm-Relish (Drosophila melanogaster, UniProt Q94527 99-473)
# T2 sequence: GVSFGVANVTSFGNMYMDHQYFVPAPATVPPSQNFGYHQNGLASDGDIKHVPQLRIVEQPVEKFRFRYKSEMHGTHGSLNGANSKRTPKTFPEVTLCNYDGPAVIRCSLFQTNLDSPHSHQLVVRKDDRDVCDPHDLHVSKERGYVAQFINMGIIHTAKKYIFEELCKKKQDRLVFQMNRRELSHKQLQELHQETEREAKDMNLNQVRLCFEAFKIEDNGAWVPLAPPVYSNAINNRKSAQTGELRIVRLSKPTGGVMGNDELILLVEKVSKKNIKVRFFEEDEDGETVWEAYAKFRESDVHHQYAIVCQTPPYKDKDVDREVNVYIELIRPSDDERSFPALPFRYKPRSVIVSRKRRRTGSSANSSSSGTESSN
# GST-Aq-NF-kB = target: T3, GST-Aq-NF-kB (Amphimedon queenslandica, UniProt A9Y5G7 2-389)
# T3 sequence: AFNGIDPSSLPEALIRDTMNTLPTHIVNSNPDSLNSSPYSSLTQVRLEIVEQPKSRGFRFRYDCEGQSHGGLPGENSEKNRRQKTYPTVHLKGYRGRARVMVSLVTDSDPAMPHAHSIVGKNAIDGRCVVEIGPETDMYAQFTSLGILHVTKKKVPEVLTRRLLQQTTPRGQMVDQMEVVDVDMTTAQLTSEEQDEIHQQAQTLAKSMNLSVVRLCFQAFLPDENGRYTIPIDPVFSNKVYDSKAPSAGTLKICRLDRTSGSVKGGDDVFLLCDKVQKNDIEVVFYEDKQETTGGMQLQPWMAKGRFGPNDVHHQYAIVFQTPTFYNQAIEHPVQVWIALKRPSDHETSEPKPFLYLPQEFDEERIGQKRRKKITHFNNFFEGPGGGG
# GST-Co-NF-kB = target: T4, GST-Co-NF-kB (Capsaspora owczarzaki, UniProt F1ARL5 200-546)
# T4 sequence: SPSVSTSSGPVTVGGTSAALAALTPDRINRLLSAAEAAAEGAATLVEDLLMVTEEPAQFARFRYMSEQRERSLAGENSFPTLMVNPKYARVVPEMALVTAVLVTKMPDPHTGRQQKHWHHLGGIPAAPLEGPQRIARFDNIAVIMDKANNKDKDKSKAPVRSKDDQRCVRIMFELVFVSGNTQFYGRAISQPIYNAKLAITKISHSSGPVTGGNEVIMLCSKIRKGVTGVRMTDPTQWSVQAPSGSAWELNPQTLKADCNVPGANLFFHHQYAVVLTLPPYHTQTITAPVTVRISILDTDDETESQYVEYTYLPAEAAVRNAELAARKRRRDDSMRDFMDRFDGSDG
# [1] = target: T5, GST-Nv-NF-kB (Cys allele) (Nematostella vectensis, UniProt E5G601 2-411)
# T5 sequence: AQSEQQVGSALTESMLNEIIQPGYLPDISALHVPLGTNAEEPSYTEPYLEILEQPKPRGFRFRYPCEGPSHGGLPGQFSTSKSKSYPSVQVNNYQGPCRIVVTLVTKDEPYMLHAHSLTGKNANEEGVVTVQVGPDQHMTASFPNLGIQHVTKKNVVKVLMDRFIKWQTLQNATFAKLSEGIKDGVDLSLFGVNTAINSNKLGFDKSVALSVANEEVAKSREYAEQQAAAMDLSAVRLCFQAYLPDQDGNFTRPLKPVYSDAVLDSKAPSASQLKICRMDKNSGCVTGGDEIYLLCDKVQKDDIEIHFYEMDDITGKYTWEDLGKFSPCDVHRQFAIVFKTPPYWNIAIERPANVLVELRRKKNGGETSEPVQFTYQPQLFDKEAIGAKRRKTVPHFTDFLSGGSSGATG
Sequence,binding signal (GST-Ap-NF-kB RHD) [z-score],binding signal (GST-Dm-Relish) [z-score],binding signal (GST-Aq-NF-kB) [z-score],binding signal (GST-Co-NF-kB) [z-score],binding signal [1] [z-score]
CCGATTAACATCACCGGAATTTCTGATGTTAATCGGGTCTTGATTCGCTTGACGCTGCTG,1.27,1.58,2.45,,
CCGATTAACATCACGGGATCTCCTGATGTTAATCGGGTCTTGATTCGCTTGACGCTGCTG,2.16,4.06,3.77,,
CCGATTAACATCACGGAATGCCCTGATGTTAATCGGGTCTTGATTCGCTTGACGCTGCTG,1.03,1.71,2.6,,
CCGATTAACATCAGGAGGTTCCCTGATGTTAATCGGGTCTTGATTCGCTTGACGCTGCTG,2.28,2.47,3.68,,
CCGATTAACATCACGGATATCCCTGATGTTAATCGGGTCTTGATTCGCTTGACGCTGCTG,1.57,2.04,2.76,1.15,
CCGATTAACATCATGGGGGGGAATGATGTTAATCGGGTCTTGATTCGCTTGACGCTGCTG,6.87,4.72,5.36,8.77,
CCGATTAACATCAAGGAATGCCCTGATGTTAATCGGGTCTTGATTCGCTTGACGCTGCTG,1.68,1.35,2.68,,
CCGATTAACATCAAGGGCATCCCTGATGTTAATCGGGTCTTGATTCGCTTGACGCTGCTG,1.42,5.6,2.86,,
CCGATTAACATCAGTGTCCCGTTTGATGTTAATCGGGTCTTGATTCGCTTGACGCTGCTG,,,1.32,,2.18
CCGATTAACATCAGTAGTGGGGCTGATGTTAATCGGGTCTTGATTCGCTTGACGCTGCTG,,,1.72,,1.01
CCGATTAACATCAAGGAAAGCCCTGATGTTAATCGGGTCTTGATTCGCTTGACGCTGCTG,1.19,3.3,3.45,,
CCGATTAACATCACGTAAGGGATTGATGTTAATCGGGTCTTGATTCGCTTGACGCTGCTG,,,2.43,,1.34
CCGATTAACATCAGGAGATCCCATGATGTTAATCGGGTCTTGATTCGCTTGACGCTGCTG,1.24,4.37,2.7,,
CCGATTAACATCACGGTACGGGGTGATGTTAATCGGGTCTTGATTCGCTTGACGCTGCTG,2.02,1.48,1.51,2.2,
CCGATTAACATCACGGGATGCCCTGATGTTAATCGGGTCTTGATTCGCTTGACGCTGCTG,1.03,5.65,3.09,,
CCGATTAACATCAGGAATGCCCATGATGTTAATCGGGTCTTGATTCGCTTGACGCTGCTG,1.27,1.49,1.96,,
CCGATTAACATCAGGCAATCCCATGATGTTAATCGGGTCTTGATTCGCTTGACGCTGCTG,1,2.82,1.38,,

Sequence,binding signal (GST-Ap-NF-kB RHD) [z-score],binding signal (GST-Dm-Relish) [z-score],binding signal (GST-Aq-NF-kB) [z-score],binding signal (GST-Co-NF-kB) [z-score],binding signal [1] [z-score]
CCGATTAACATCAGGGGTACACATGATGTTAATCGGGTCTTGATTCGCTTGACGCTGCTG,1.77,1.13,1.07,4.09,
CCGATTAACATCAGGAATCCCAATGATGTTAATCGGGTCTTGATTCGCTTGACGCTGCTG,1.71,7.14,1.48,,
CCGATTAACATCAAGAAATTTCCTGATGTTAATCGGGTCTTGATTCGCTTGACGCTGCTG,,,2.06,,1.11
CCGATTAACATCACCCCCTCCCCTGATGTTAATCGGGTCTTGATTCGCTTGACGCTGCTG,3.75,5.21,4.84,4.75,
CCGATTAACATCAGGGTCTTATATGATGTTAATCGGGTCTTGATTCGCTTGACGCTGCTG,,,2.15,,1.26
CCGATTAACATCAATCCCCCCCCTGATGTTAATCGGGTCTTGATTCGCTTGACGCTGCTG,7.49,6.09,5.2,7.2,
CCGATTAACATCAGCGGAATTCCTGATGTTAATCGGGTCTTGATTCGCTTGACGCTGCTG,1.33,2.27,1.89,,
CCGATTAACATCAGGAAACACCATGATGTTAATCGGGTCTTGATTCGCTTGACGCTGCTG,1,1.77,1.49,,
CCGATTAACATCAAGGAAATACCTGATGTTAATCGGGTCTTGATTCGCTTGACGCTGCTG,1.2,3.3,3.81,,
CCGATTAACATCAGGAAAGCCCATGATGTTAATCGGGTCTTGATTCGCTTGACGCTGCTG,1.24,4.29,3.12,,
CCGATTAACATCAGGAATTCCTATGATGTTAATCGGGTCTTGATTCGCTTGACGCTGCTG,1.1,3.7,2.07,,
CCGATTAACATCACGGGATGTCCTGATGTTAATCGGGTCTTGATTCGCTTGACGCTGCTG,1.47,3.42,3.06,,
CCGATTAACATCAATTCCCATGATGATGTTAATCGGGTCTTGATTCGCTTGACGCTGCTG,,,1.67,1.75,2.46
CCGATTAACATCAACTATCCCGCTGATGTTAATCGGGTCTTGATTCGCTTGACGCTGCTG,,,1.07,1.37,
CCGATTAACATCAATTCCCAACATGATGTTAATCGGGTCTTGATTCGCTTGACGCTGCTG,,,1.17,1.84,2.32
CCGATTAACATCAGGAATATTCCTGATGTTAATCGGGTCTTGATTCGCTTGACGCTGCTG,,,1.34,,1.22
